# Activity calls are given as the source filed them.
# Columns and labels:
# [1] = test system: Plasmodium falciparum Sir2 (PF13_0152, Sir2A); assay: pfSir2 binders on small-molecule microarrays, primary screen, biochemical, small-molecule microarray, 635 nm fluorescence (AID 1098); settings: small-molecule microarray binding, fluorescence 635 nm; higher = more signal;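 further: score merges spot fluorescence intensity with its signal-to-noise ratio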
# [2] = small-molecule microarray binders of probe aDKK1, primary screen, biochemical, biotinylated probe, 635/667 nm fluorescence (AID 1099); settings: higher = more signal;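 further: score merges 667nm spot fluorescence with signal to noise across triplicate slides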
# [3] = small-molecule microarray binders of probe aCHRDL2, primary screen, biochemical, biotinylated probe, 635/667 nm fluorescence (AID 1100); settings: higher = more signal
# [4] = splicing luciferase reporter signal modulators, primary screen, spliceosome inhibition project, cell-based, HEK293, splice +/- reporter (AID 1101); settings: luminescence, 24 h, higher = more signal, called active from +8 up or from −8 down;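 further: HEK293 cells carrying a splicing-competent luciferase reporter gene; test concentration not given here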
# [5] = biological target: Fibroblast growth factor 10 (Homo sapiens) (UniProt O15520); assay: FGF10 binders on small-molecule microarrays, primary screen, biochemical, small-molecule microarray, 635 nm fluorescence (AID 1102); settings: FGF10 binding, fluorescence 635 nm, higher = more signal
# Sequence of Fibroblast growth factor 10 (Homo sapiens) (O15520 whole entry, looked up): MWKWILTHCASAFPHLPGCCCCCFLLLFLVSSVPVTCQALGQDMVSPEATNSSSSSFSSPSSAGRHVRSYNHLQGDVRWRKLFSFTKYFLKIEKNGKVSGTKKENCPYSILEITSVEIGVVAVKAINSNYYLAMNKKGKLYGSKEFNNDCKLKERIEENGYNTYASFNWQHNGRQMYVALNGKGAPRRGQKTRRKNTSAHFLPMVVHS
# [6] = test system: glycogen synthase kinase-3 (GSK3A per assay name; protocol says GSK3B); assay: GSK3 binders on small-molecule microarrays, primary screen, biochemical, small-molecule microarray, 635 nm fluorescence, GSK3A (AID 1103); settings: small-molecule microarray binding, fluorescence 635 nm; higher = more signal; further: the record names both GSK3A and GSK3B
# [7] = biological target: Epidermal growth factor receptor (Homo sapiens) (UniProt P00533); assay: EGFR binders on small-molecule microarrays, primary screen, biochemical, small-molecule microarray, 635 nm fluorescence (AID 1104); settings: EGFR binding, higher = more signal;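 further: score merges 667 nm emission intensity with spot signal to noise over triplicate slides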
# Sequence of Epidermal growth factor receptor (Homo sapiens) (P00533 whole entry, looked up): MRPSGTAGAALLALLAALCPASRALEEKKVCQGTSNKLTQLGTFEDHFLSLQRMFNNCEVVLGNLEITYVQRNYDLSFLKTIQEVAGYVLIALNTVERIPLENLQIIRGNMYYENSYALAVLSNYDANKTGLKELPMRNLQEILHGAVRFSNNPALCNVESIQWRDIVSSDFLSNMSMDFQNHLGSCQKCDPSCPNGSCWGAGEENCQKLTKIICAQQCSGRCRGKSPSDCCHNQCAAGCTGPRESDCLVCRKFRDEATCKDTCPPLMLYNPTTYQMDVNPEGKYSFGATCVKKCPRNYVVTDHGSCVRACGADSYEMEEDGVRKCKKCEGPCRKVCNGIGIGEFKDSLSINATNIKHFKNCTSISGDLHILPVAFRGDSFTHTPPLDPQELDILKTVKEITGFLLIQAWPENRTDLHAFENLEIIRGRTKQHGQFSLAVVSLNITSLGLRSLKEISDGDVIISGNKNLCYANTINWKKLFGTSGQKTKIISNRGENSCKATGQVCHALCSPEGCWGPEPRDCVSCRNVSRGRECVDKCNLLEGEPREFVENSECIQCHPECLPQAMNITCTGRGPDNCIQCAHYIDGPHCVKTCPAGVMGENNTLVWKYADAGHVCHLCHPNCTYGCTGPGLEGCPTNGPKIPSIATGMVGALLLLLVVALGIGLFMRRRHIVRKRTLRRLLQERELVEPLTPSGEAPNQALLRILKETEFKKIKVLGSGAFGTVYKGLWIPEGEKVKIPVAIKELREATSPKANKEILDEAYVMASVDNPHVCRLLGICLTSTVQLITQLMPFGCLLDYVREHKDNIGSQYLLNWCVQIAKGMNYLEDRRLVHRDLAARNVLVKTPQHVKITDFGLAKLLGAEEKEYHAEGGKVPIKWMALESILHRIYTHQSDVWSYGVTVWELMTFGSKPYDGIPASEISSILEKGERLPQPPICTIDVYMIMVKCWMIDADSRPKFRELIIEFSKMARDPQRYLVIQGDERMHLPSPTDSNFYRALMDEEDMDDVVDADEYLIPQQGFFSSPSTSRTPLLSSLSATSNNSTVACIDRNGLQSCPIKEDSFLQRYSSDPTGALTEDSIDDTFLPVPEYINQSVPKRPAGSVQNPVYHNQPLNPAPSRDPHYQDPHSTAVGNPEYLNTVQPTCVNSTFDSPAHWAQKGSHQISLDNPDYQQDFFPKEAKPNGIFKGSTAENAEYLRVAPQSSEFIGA
# [8] = biological target: Follistatin-related protein 3 (Homo sapiens) (UniProt O95633); assay: FSTL3 binders on small-molecule microarrays, primary screen, biochemical, small-molecule microarray, 635 nm fluorescence (AID 1105); settings: FSTL3 binding, higher = more signal;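 further: score merges emission near 667 nm and signal to noise per printed spot across three slides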
# Sequence of Follistatin-related protein 3 (Homo sapiens) (O95633 whole entry, looked up): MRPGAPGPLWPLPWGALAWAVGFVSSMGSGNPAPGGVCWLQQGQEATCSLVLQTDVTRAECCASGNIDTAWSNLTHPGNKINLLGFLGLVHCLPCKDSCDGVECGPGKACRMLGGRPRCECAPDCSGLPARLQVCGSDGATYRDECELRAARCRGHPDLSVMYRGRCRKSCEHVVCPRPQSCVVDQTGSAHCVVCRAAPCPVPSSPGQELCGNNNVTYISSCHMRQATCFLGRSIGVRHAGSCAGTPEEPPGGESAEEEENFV
# [9] = biological target: Dickkopf-related protein 1 (Homo sapiens) (UniProt O94907); assay: DKK1 binders on small-molecule microarrays, primary screen, biochemical, small-molecule microarray, 635 nm fluorescence scan (AID 1106); settings: DKK1 binding, higher = more signal;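 further: score merges emission near 667 nm with signal to noise over three replicate slides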
# Sequence of Dickkopf-related protein 1 (Homo sapiens) (O94907 whole entry, looked up): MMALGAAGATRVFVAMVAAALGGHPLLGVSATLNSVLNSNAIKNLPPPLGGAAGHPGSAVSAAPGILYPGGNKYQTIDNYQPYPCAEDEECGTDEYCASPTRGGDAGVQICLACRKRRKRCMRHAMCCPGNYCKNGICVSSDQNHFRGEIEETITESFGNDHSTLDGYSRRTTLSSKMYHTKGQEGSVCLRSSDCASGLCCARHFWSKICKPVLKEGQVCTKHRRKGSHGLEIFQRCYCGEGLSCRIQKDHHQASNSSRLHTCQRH
# [10] = test system: Inhibin beta A chain (activin A); assay: INHBA (activin A) binders on microarrays, primary screen, biochemical, small-molecule microarray, 635 nm fluorescence scan (AID 1107); settings: small-molecule microarray binding, higher = more signal;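 further: mouse activin A protein probed at 4.33 µg/mL on printed slides; score merges bound-protein fluorescence near 667 nm with spot signal-to-noise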
# [11] = test system: Human papillomavirus type 1a protein E7 (residues 44-93); assay: HPV1a E7 fragment binders on microarrays, primary screen, biochemical, small-molecule microarray, residues 44-93, 635 nm fluorescence (AID 1108); settings: small-molecule microarray binding, fluorescence 635 nm; higher = more signal;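 further: E7 fragment applied at 1 µg/mL in TBST for 1 h at 4 C; score combines spot fluorescence with its signal to noise ratio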
# [12] = modulators of HCV replicon luciferase signal, primary screen, HCV replication inhibitor project, Huh7 cells, luciferase reporter (AID 1109); settings: 48 h, higher = more signal;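 further: huh7 hepatoma cells harbouring a luciferase neomycin HCV replicon reporter; luciferase luminescence as measure of HCV replicon replication; test concentration not given here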
# [13] = biological target: Left-right determination factor 2 (Homo sapiens) (UniProt O00292); assay: LEFTY2 binders on small-molecule microarrays, primary screen, biochemical, small-molecule microarray, 635 nm fluorescence scan (AID 1110); settings: LEFTY2 binding, higher = more signal
# Sequence of Left-right determination factor 2 (Homo sapiens) (O00292 whole entry, looked up): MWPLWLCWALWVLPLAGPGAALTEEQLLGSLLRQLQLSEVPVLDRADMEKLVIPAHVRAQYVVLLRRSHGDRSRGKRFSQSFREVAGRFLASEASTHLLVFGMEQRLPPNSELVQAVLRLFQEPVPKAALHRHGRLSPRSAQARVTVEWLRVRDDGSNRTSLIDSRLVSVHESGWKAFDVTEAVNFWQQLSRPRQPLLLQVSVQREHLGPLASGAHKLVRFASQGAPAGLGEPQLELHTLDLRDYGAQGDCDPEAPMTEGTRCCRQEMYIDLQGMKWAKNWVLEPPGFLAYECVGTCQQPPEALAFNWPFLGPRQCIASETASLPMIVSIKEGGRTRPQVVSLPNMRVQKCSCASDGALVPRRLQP
# [14] = biological target: Calmodulin-1 (Homo sapiens) (UniProt P0DP23); assay: CALM1 binders on microarrays, EGTA buffer, profiling panel, biochemical, small-molecule microarray, Cy5-labelled CALM1 (AID 1111); settings: Cy5-CALM1 binding fluorescence, higher = more signal;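 further: labelled calmodulin applied in Tris saline Tween buffer holding calcium plus EGTA and DTT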
# [15] = biological target: Calmodulin-1 (Homo sapiens) (UniProt P0DP23); assay: calcium-bound CALM1 binders on microarrays, profiling panel, artefact control for SMM control-protein annotation, biochemical, small-molecule microarray, Cy5-labelled CALM1, plus calcium (AID 1112); settings: Cy5-CALM1 binding fluorescence, higher = more signal;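 further: score merges spot fluorescence with signal to noise from triplicate slides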
# [16] = small-molecule microarray binders of probe aWnt5a, primary screen, biochemical, biotinylated probe, 635/667 nm fluorescence (AID 1113); settings: higher = more signal;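 further: score merges 667 nm fluorescence intensity with signal-to-noise per printed feature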
# [17] = small-molecule microarray binders of probe aShh, primary screen, biochemical, biotinylated probe, 635/667 nm fluorescence (AID 1114); settings: higher = more signal;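 further: probe is biotin-labelled aShh protein from a stem cell growth factor screen; measures binding of labelled protein to compounds printed on the slide; score merges feature fluorescence at 667 nm with signal-to-noise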
# [18] = small-molecule microarray binders of probe aNog, primary screen, biochemical, biotinylated probe, 635/667 nm fluorescence (AID 1115); settings: higher = more signal;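 further: probe is biotinylated aNog protein used at 0.15 µg/mL for 1 h at 4 C; z-score combines 667 nm fluorescence of each spot with its signal to noise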
# [19] = biological target: Torsin-1A-interacting protein 1 (Homo sapiens) (UniProt Q5JTV8); assay: LAP1 binders from COS7 cell lysate, primary screen, small-molecule microarray, 635/667 nm fluorescence (AID 1116); settings: COS7-hLAP1 lysate binding, 635 nm fluorescence, higher = more signal
# Sequence of Torsin-1A-interacting protein 1 (Homo sapiens) (Q5JTV8 whole entry, looked up): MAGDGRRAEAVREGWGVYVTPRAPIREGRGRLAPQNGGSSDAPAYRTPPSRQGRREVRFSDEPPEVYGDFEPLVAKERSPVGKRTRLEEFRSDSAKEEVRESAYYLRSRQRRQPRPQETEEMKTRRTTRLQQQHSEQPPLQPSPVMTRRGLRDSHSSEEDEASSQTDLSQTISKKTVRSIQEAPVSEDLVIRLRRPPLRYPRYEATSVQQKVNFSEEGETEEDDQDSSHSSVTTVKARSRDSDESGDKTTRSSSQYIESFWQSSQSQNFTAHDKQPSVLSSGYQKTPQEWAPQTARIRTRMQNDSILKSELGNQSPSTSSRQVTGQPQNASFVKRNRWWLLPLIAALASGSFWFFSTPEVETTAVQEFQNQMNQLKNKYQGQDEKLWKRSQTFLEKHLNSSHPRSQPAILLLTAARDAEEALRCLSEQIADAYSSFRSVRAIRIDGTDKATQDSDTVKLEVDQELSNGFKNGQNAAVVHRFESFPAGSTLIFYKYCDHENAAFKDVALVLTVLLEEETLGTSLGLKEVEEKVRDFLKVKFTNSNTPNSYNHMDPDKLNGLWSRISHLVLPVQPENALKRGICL
# [20] = biological target: Alpha-bungarotoxin (Bungarus multicinctus) (UniProt P60615); assay: alpha-bungarotoxin binders on microarray, profiling panel, artefact control for SMM control protein annotation, biochemical, small-molecule microarray, Alexa647 label, 635/667 nm fluorescence (AID 1117); settings: alpha-BTX-A647 binding fluorescence, higher = more signal
# Sequence of Alpha-bungarotoxin (Bungarus multicinctus) (P60615 whole entry, looked up): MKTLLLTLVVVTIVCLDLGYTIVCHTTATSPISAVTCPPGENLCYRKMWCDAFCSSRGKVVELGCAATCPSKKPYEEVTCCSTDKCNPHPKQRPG
Structure (SMILES),composite z-score [1],composite z-score [2],composite z-score [3],z-score [4],composite z-score [5],composite z-score [6],composite z-score [7],composite z-score [8],composite z-score [9],composite z-score [10],composite z-score [11],z-score [12],composite z-score [13],composite z-score [14],composite z-score [15],composite z-score [16],composite z-score [17],composite z-score [18],composite z-score [19],composite z-score [20]
Cc1ccccc1C(O)C1C=CC2C(=O)N(c3ccccc3)C(=O)C2N1Nc1ccc([N+](=O)[O-])cc1 (stereo not given),1.3,0.25,0.793,-0.0433 (inactive),0.597,1.29,0.217,1.19,0.0125,0.816,1.42,-0.598,0.174,1.05,0.656,-0.012,0.0684,1.63,2.03,0.625
O=C1C2C=CC(C(O)c3ccco3)N(Nc3ccccc3)C2C(=O)N1c1ccccc1 (stereo not given),0.576,0.144,0.878,0.14 (inactive),-0.322,-0.678,-0.616,-0.713,-0.555,0.781,-0.335,0.305,-0.756,-0.136,0.245,-0.006,0.0121,0.181,-0.479,-0.0188
COCCOC(=O)N1C(=O)[C@@]2(c3cc(C#CCNC(N)=O)ccc31)[C@H](c1ccc(O)cc1)N1[C@H](c3ccccc3)[C@H](c3ccccc3)OC(=O)[C@H]1[C@@H]2C(N)=O,-0.583,-0.224,0.444,0.00136 (inactive),-1.62,-1.32,-1.9,-2.16,-1.86,-1.08,-0.8,-0.101,-2.24,-0.747,0.502,-0.377,-0.378,-0.0585,-0.448,-2.27
COc1cccc(/C=C(\C#N)C(=O)Nc2c(C)n(C)n(-c3ccccc3)c2=O)c1,0.129,-0.0045,0.0654,-0.238 (inactive),0.179,0.497,0.413,0.447,0.0952,0.141,1.11,-0.479,0.303,1.27,0.0209,-0.0894,-0.223,-0.0899,0.569,1.19
C=CCC(OC(C)=O)[C@@H]1[C@@H](N(Cc2ccc(-c3ccccc3)cc2)C(=O)Cc2ccc(F)cc2)c2cc(OCCCO)ccc2N1C(=O)Cc1ccc2ccccc2c1 (stereo not given in full),-0.261,-0.0697,0.652,-0.681 (inactive),-0.13,-0.199,-0.113,-0.507,-0.117,1.3,-0.333,0.482,0.0808,1.07,0.743,0.0495,-0.153,0.0335,0.542,-0.0297
COc1ccc(C#Cc2ccc3c(c2)[C@]2(C(=O)N3)[C@H](c3ccc(OCCO)cc3)N3[C@H](c4ccccc4)[C@H](c4ccccc4)OC(=O)[C@H]3[C@@H]2C(=O)N2CCc3cc(OC)c(OC)cc3C2)cc1,1.38,1.5,0.185,-0.517 (inactive),1.23,1.28,0.871,1.01,1.28,-0.258,1.33,-1.23,0.461,1.08,0.684,-0.0215,0.0589,-0.155,0.168,0.841

# From PubChem BioAssay
